Measurements as given in PubChem BioAssay (NCATS).
Inconclusive results are not listed. Active and inactive are the calls of the source. Calls come from the whole dose curve; as a rule, active = well fitted inhibition curve with a large enough effect; inconclusive = small, poorly fitted or top-dose-only effect; inactive = flat fitted curve, though single readings scatter.

Each molecule was assayed against Aldehyde dehydrogenase, mitochondrial (Homo sapiens) (UniProt P05091) (assay: qHTS for Inhibitors of the Aldehyde Dehydrogenase Family (ALDH2) Primary screen (AID 2061308;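 note: plate controls were vehicle for no effect and reference inhibitor for full effect; nearly all actives have a fitted effect of over 55% in size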)). Conditions: ALDH2 enzyme inhibition qHTS, 1536-well; series mostly up to 56 µM; activity change, negative = inhibition: at the top concentration.

Row | Structure (SMILES) | activity change, negative = inhibition
1 | O=C(c1ccccc1O)N(Cc1ccccc1)Cc1ccccc1 | 8.29% (inactive)
2 | N#Cc1ccc(CSc2nc3ncc(Br)cc3[nH]2)cc1 | 20% (inactive)
3 | Cc1cc(N[S+](=O)([O-])c2cc3c(cc2Cl)CCC(=O)N3)ccc1Cl | -11.7% (inactive)
4 | Fc1ccccc1-c1nc(NCc2ccc(-c3cccnc3)cc2)c2ccccc2n1 | 1.85% (inactive)
5 | S=C(NCCCc1cnc[nH]1)NCCCN(Cc1ccc(Cl)cc1)c1ccc(Br)cn1 | 10.6% (inactive)
6 | C/C1=C\CCC2=CC(OC2=O)C(C)(C)/C=C/C1=O (configuration not stated) | -6.7% (inactive)
7 | Cc1c(P(=S)(c2ccccc2)c2ccccc2)c2ccccc2n1CCc1ccccc1 | 7.91% (inactive)
8 | Cc1ccc(N(C)S(=O)(=O)c2ccc3c(c2)CCC(=O)N3)cc1C | 0.64% (inactive)
9 | CNc1oc(-c2cccc3c2OC(F)(F)O3)nc1C#N | 12.1% (inactive)
10 | C[C@H]1CN(S(=O)(=O)c2ccc3c(c2)OCCO3)CCN1S(=O)(=O)c1c(F)cccc1F | 1.51% (inactive)
11 | COc1ccc(NC(=O)c2ccc(-c3nc4ccccc4[nH]3)cc2)cc1OC | -5.28% (inactive)
12 | O=C(NCc1ccc(Cl)c(Cl)c1)Nc1nnc(-c2ccncc2)s1 | 10.1% (inactive)
13 | O=C1CCc2cc(S(=O)(=O)Nc3ccc4c(c3)CCC4)ccc2N1 | 13.8% (inactive)
14 | N#CC1=C(NC=NCc2ccccc2)Oc2ccc3ccccc3c2C1c1ccccc1 (configuration not stated) | -9.87% (inactive)
15 | CCn1c2cc(C)sc2c2cnn(Cc3ccccc3F)c(=O)c21 | -6.29% (inactive)
16 | N#Cc1ccc(NS(=O)(=O)c2ccc(NC(=O)Cc3ccc(F)c(Cl)c3)cc2)cc1 | -2.26% (inactive)
17 | COc1cccc(NS(=O)(=O)c2ccc(C)cc2)c1C(=O)Nc1nc(-c2ccccc2)cs1 | -4.62% (inactive)
